Measurements from PubChem BioAssay (NCATS).
Several values for one entry are separate records, joined by “and”; a condition that tells them apart may be missing. Equal entries are not always repeated. Records with an inconclusive call do not appear. Entries that show only a call come without a potency. Unmarked numbers belong to inactive results. Activity calls are given as the source filed them. Calls come from the whole dose curve; as a rule, active = well fitted curve in the direction sought with a large enough effect; inconclusive = small, poorly fitted or top-dose-only effect, or another doubt; inactive = no such curve, though single readings can be large; an effect the other way counts as inactive or inconclusive.

How the values were obtained:
[1] = biological target: Cytochrome P450 3A7 (Homo sapiens) (UniProt P24462); assay: Cytochrome P450 family 3 subfamily A member 7 (CYP3A7) small molecule antagonists: luciferase biochemical qHTS assay (AID 1963596); note: nearly all actives have a fitted effect of over 40% in size
Chain of Cytochrome P450 3A7 (Homo sapiens) (P24462 whole entry, looked up): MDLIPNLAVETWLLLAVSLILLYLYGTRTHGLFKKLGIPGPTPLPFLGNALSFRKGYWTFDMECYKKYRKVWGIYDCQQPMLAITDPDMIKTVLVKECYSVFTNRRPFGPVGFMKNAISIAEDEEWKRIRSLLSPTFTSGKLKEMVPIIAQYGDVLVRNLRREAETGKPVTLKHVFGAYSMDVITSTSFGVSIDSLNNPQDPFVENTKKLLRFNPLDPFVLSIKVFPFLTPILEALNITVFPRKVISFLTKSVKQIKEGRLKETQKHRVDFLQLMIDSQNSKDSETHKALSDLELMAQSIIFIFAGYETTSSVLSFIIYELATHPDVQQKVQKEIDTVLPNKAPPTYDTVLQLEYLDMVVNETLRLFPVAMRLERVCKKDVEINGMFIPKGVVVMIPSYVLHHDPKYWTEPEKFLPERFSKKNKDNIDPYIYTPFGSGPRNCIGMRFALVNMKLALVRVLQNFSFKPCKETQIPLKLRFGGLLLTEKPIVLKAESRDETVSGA
In short: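 Recombinant CYP3A7 P450-Glo luminescent assay: enzyme-proluciferin substrate mix preincubated with compound 10 min at room temperature, reaction started with NADPH regeneration system for 1 h. Luciferin detected by luminescence; ketoconazole as positive control.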

[2] = Viability qHTS for spleen associated tyrosine kinase inhibitor (SYKi) drug resistant MV4-11 cells (AID 1963824); note: nearly all actives have a fitted effect of over 35% in size; note: potency is the fitted concentration of half-maximal effect
In short: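 CellTiter-Glo luminescence, read 10 min after reagent addition, reports viability after a 72 hr compound exposure. Cells are an MV4-11 line made resistant to SYK inhibition, seeded at 500 per well onto compound-containing plates.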

[3] = Cellular viability qHTS for adrenocortical cancer (ACC) cell line SW-13 (AID 1963989); conditions: SW-13 ACC cells viability, CellTiter-Glo, 48 h; activity (max response): stronger effect = lower value;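 note: cells grown in serum-free medium with ITS supplement; nearly all actives have a fitted effect of over 65% in size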
In short: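 Luminescent ATP read-out (CellTiter-Glo, 20 min at room temperature) measured metabolically competent SW-13 cells after 48 h compound treatment. Final concentrations spanned up to 46 uM; bortezomib served as positive control.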

[4] = Cellular viability qHTS for adrenocortical cancer (ACC) cell line NCI-H295R (AID 1963990); note: nearly all actives have a fitted effect of over 60% in size
In short: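 IC50 and maximal efficacy derive from four-parameter logistic modelling of titration curves, with reads scaled between DMSO-only wells (0%) and doxorubicin hydrochloride (100% inhibition). Compounds spanned up to 46 uM over 48 h.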

| Compound | Potency [1] | Potency [2] | activity (max response) [3] | Potency [4] |
| --- | --- | --- | --- | --- |
| O=C(O)c1ccccc1Nc1cc(Cl)ccc1C(=O)O | inactive | inactive | -18.2% | – |
| CC(=O)c1ccc(OCC(=O)N2CCCCC2)cc1 | inactive | inactive | 7.54% | inactive |
| COC(=O)CCc1ccc(OCC(O)CNC(C)C)cc1 (centres undefined) | inactive | inactive | -6.6% | – |
| CCCCCCCC(=O)OCC(COC(=O)CCCCCCC)OC(=O)CCCCCCC | inactive | inactive | 8.32% | – |
| O=C(O)CNC(=O)c1ccccc1 | inactive | inactive | 6.31% | – |
| CC(=O)NO | inactive | inactive | 11.6% | inactive |
| CC1(C)OC[C@@H](COC(=O)CCc2ccc(OC[C@@H](O)CNCCNC(=O)N3CCOCC3)cc2)O1 | inactive | inactive | -0.309% | – |
| CC(=O)N[C@@H](CCC(N)=O)C(=O)O | inactive | inactive | 11.4% | – |
| O=c1[nH]c(=O)n([C@H]2C[C@H](O)[C@@H](CO)O2)cc1Br | inactive | 8.41 µM (active) | -6.63% | inactive |
| CN(N=O)C(=O)N[C@@H]1[C@@H](O)[C@H](O)[C@@H](CO)O[C@@H]1O | inactive | inactive | 0.228% and 12.5% | inactive |
